# From PubChem BioAssay (Tox21)
# Inconclusive results are not listed. Activity calls are given as the source filed them. Calls follow the shape of the dose curve; as a rule, active = well fitted curve in the direction sought with a large enough effect in the repeat runs; inconclusive = weak or mixed curves; inactive = no such curve, though single readings can be large; an effect the other way counts as inactive or inconclusive.
# Biological target: Cytochrome P450 2C9 (Homo sapiens) (UniProt P11712)
# Assay: Cytochrome P450 Family 2 Subfamily C Member 9 (CYP2C9) small molecule antagonists: luciferase reporter qHTS assay (AID 1671198)
# Conditions: P450-Glo CYP2C9 enzyme assay, luciferin luminescence; series mostly up to 115 µM; activity change, negative = inhibition: at the top concentration
# Outline: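 CYP2C9 activity was measured with a P450-Glo proluciferin substrate. Enzyme–substrate mix was held with compound for 10 min at room temperature, then NADPH regeneration solution was added for 1 h at 37C. Luciferin product was read as luminescence.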
# % is scaled to controls: 0 for no effect and ±100 for the full control effect; potency is read from the fitted curve at half-maximal effect.
# Also: nearly all actives have a fitted effect of over 50% in size.
# Cytochrome P450 2C9 (Homo sapiens), sequence (P11712 whole entry, looked up): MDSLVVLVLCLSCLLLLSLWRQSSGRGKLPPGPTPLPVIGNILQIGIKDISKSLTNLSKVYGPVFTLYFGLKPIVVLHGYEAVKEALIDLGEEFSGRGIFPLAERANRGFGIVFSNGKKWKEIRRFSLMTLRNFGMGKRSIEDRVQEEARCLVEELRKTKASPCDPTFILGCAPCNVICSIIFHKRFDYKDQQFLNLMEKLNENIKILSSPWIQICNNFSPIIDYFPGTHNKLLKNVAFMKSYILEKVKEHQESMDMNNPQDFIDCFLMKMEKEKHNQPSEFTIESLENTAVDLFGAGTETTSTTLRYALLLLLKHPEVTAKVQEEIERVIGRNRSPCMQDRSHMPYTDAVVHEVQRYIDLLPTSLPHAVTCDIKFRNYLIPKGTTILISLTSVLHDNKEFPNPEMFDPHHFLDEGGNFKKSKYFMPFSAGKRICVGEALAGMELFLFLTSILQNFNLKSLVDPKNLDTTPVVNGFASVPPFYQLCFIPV
Compound,"activity change, negative = inhibition",Potency
ClCCOCCOCCCl,-0.711% (inactive),–
Nc1cc(C(=O)O)c(O)c(S(=O)(=O)O)c1,-14.7% (inactive),–
CC(C)(O)c1ccc(CNC(=O)c2cccnc2Oc2ccc(F)cc2)cc1,–,22.4 µM (active)
COc1ccc(S(=O)(=O)N2C(=O)[C@@](c3ccccc3OC)(N3C[C@H](O)C[C@H]3C(=O)N(C)C)c3cc(Cl)ccc32)c(OC)c1,–,39.9 µM (active)
OCCNCc1ccccc1,-33.6% (inactive),–
CN(C)CCN(Cc1ccccc1)c1ccccn1,0.665% [at 53 µM] (inactive),–
CCCCCCCCCOS(=O)(=O)O,–,22.4 µM (active)
CCCn1cnc2c1c(=O)n(CCCCC(C)=O)c(=O)n2C,-0.281% [at 53 µM] (inactive),–
O=C(O)c1nc(Cl)c(Cl)c(Cl)c1Cl,–,39.9 µM (active)
C=CC(=O)OCCOCCOC(=O)C=C,-9.07% (inactive),–
O=S(c1cc(Cl)cc(Cl)c1O)c1cc(Cl)cc(Cl)c1O,–,17.4 µM (active)
CC(CC=O)c1ccccc1 (stereo unspecified),–,31.7 µM (active)
CCCCCCCCCCCCN1CCCCCC1=O,–,31.7 µM (active)
Cc1ncc(CO)c(C=O)c1O,9.85% [at 53 µM] (inactive),–

# Biological target: Cytochrome P450 1A2 (Homo sapiens) (UniProt P05177)
# Assay: Cytochrome P450 Family 1 Subfamily A Member 2 (CYP1A2) small molecule antagonists: luciferase reporter qHTS assay (AID 1671199)
# Conditions: P450-Glo CYP1A2 enzyme, luciferin luminescence, 1 h; series mostly up to 53 µM; activity change, negative = inhibition: at the top concentration
# Outline: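 CYP1A2 turnover of a luminogenic substrate was quantified after 1 h with NADPH regeneration at room temperature. Furafylline served as positive control.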
# Cytochrome P450 1A2 (Homo sapiens), sequence (P05177 whole entry, looked up): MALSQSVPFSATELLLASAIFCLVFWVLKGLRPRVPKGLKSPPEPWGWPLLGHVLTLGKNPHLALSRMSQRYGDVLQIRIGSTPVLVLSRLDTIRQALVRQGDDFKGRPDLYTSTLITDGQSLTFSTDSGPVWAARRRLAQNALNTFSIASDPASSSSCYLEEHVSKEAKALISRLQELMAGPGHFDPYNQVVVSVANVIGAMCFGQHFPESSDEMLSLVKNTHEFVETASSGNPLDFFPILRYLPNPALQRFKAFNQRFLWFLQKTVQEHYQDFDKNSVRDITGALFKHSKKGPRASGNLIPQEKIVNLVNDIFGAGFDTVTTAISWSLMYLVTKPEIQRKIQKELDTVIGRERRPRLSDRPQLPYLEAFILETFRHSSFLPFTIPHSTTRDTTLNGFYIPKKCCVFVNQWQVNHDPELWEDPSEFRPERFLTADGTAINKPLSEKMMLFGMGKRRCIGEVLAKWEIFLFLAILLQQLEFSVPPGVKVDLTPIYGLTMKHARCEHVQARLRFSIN
Compound,Potency,"activity change, negative = inhibition"
Nc1ccc([N+](=O)[O-])c(C(F)(F)F)c1,11 µM (active),–
CCCCCCCCCCCCCCOS(=O)(=O)O,–,7.72% [at 115 µM] (inactive)
CC(C)C[C@H]1C(=O)N2CCC[C@H]2[C@]2(O)O[C@](NC(=O)[C@@H]3C=C4c5cccc6[nH]c(Br)c(c56)C[C@H]4N(C)C3)(C(C)C)C(=O)N12,–,-20.5% (inactive)
CCCCCCCCCCCC(=O)OC[C@@H](O)[C@H]1OC[C@H](OCCO)[C@H]1OCCO,–,-2.8% [at 115 µM] (inactive)
O=C1OC(=O)C2C3C=CC(C3)C12 (stereo unspecified),–,-15% [at 115 µM] (inactive)
COc1ccc(-c2nc3ccc(C4=NNC(=O)CC4C)cc3[nH]2)cc1 (stereo unspecified),3.63 µM (active),–
Cc1ccc(C(=O)Oc2ccc(C(O)CNC(C)(C)C)cc2OC(=O)c2ccc(C)cc2)cc1 (stereo unspecified),–,-21.6% (inactive)
CC(C)Nc1ccc(NC(C)C)c2c1C(=O)c1ccccc1C2=O,2.34 µM (active),–
COc1cc(C(=O)OCCCN2CCCN(CCCOC(=O)c3cc(OC)c(OC)c(OC)c3)CC2)cc(OC)c1OC,–,-7.84% (inactive)
CN(C)C(=O)NC1(c2ccccc2)CCN(CC[C@@]2(c3ccc(F)c(F)c3)CN(C(=O)c3ccccc3)CCO2)CC1,–,-6.76% [at 115 µM] (inactive)

# Biological target: Voltage-gated inwardly rectifying potassium channel KCNH2 (Homo sapiens) (UniProt Q12809)
# Assay: Human Ether-a-go-go-Related Gene (hERG) channel small molecule antagonists: fluorescence cell-based qHTS assay (AID 1671200);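 as to activity change, negative = inhibition: hERG-expressing U2OS cells given a thallium stimulus after FluxOR II dye loading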
# Conditions: hERG-U2OS cells, FluxOR thallium flux fluorescence; series mostly up to 76.8 µM; activity change, negative = inhibition: at the top concentration
# Outline: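 hERG-U2OS cells plated overnight at 37 C, loaded with FluxOR II dye 1 h at RT in dark; after 10 min, thallium stimulus added. Fluorescence (480/540 nm) read kinetically for 2 min at 1 s intervals.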
# Voltage-gated inwardly rectifying potassium channel KCNH2 (Homo sapiens), sequence (Q12809 whole entry, looked up): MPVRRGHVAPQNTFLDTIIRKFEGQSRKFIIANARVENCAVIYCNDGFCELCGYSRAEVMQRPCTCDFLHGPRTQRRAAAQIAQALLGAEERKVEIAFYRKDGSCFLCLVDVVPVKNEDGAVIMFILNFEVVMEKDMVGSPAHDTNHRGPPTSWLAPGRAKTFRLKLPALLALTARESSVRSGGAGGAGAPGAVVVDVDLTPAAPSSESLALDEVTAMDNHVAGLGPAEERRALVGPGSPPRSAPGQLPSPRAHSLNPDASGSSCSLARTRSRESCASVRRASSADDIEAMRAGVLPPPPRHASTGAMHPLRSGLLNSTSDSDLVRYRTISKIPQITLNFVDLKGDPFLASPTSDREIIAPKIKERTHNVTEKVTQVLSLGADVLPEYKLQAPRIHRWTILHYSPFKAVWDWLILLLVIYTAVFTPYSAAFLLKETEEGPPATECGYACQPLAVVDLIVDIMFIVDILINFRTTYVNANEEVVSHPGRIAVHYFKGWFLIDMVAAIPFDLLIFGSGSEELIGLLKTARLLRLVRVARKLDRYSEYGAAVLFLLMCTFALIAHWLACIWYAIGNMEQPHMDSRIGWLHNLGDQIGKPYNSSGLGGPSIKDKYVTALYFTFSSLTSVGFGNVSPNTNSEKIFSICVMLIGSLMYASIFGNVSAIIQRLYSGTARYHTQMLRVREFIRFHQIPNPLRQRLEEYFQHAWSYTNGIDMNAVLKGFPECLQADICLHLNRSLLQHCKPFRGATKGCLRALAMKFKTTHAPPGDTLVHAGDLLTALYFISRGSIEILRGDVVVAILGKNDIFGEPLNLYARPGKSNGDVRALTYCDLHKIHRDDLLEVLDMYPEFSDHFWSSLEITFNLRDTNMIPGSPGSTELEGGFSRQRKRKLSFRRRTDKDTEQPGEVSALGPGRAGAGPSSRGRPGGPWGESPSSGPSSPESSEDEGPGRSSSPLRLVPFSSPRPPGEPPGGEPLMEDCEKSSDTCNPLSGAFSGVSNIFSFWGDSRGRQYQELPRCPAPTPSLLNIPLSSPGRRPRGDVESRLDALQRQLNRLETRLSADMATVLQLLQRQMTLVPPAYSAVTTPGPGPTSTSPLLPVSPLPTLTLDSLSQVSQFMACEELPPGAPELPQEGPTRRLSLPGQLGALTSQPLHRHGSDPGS
Compound,"activity change, negative = inhibition",Potency
CCOc1ccc(O)cc1,1.13% (inactive),–
Nc1ccc([N+](=O)[O-])c(C(F)(F)F)c1,-1.6% [at 35.3 µM] (inactive),–
CCCCCCCCCCCCCCOS(=O)(=O)O,3.24% (inactive),–
CC(C)C[C@H]1C(=O)N2CCC[C@H]2[C@]2(O)O[C@](NC(=O)[C@@H]3C=C4c5cccc6[nH]c(Br)c(c56)C[C@H]4N(C)C3)(C(C)C)C(=O)N12,-13% [at 35.3 µM] (inactive),–
ClCCOCCOCCCl,4.77% (inactive),–
CCCCCCCCCCCC(=O)OC[C@@H](O)[C@H]1OC[C@H](OCCO)[C@H]1OCCO,-9.38% (inactive),–
Nc1cc(C(=O)O)c(O)c(S(=O)(=O)O)c1,0.508% (inactive),–
CN(C)CCCN1c2ccccc2Sc2ccccc21,–,9.52 µM (active)
CC(C)O.CC(C)O.CCOC(=O)/C=C(\C)O.CCOC(=O)/C=C(\C)O.[Ti],-0.135% (inactive),–
C[C@H](CCC(=O)O)[C@H]1CC[C@H]2[C@@H]3CC[C@@H]4C[C@H](O)CC[C@]4(C)[C@H]3C[C@H](O)[C@]12C,0.954% (inactive),–
CCC(C)O (stereo unspecified),-0.954% (inactive),–
O=C1OC(=O)C2C3C=CC(C3)C12 (stereo unspecified),-0.0038% (inactive),–
COc1ccc(-c2nc3ccc(C4=NNC(=O)CC4C)cc3[nH]2)cc1 (stereo unspecified),3% [at 35.3 µM] (inactive),–
O=C(c1ccc(F)cc1)C1CCN(CCn2c(=S)[nH]c3ccccc3c2=O)CC1,–,0.601 µM (active)
NCC(=O)O,0.344% [at 15.8 µM] (inactive),–
Cc1ccc(C(=O)Oc2ccc(C(O)CNC(C)(C)C)cc2OC(=O)c2ccc(C)cc2)cc1 (stereo unspecified),–,6.74 µM (active)

Compound,"activity change, negative = inhibition",Potency
C/C(=C(\CCOP(=O)(O)O)SC(=O)c1ccccc1)N(C=O)Cc1cnc(C)nc1N,1.89% [at 6.97 µM] (inactive),–
Cc1cc(N)c2cc(NC(=O)Nc3ccc4nc(C)cc(N)c4c3)ccc2n1,-9.65% [at 35.3 µM] (inactive),–
CN(C)CCN(Cc1ccccc1)c1ccccn1,–,9.52 µM (active)
CC(C)Nc1ccc(NC(C)C)c2c1C(=O)c1ccccc1C2=O,-5.72% [at 35.3 µM] (inactive),–
CCCCCCCCCCCCCCCCCCOS(=O)(=O)O,21.9% (inactive),–
CCCn1cnc2c1c(=O)n(CCCCC(C)=O)c(=O)n2C,2.85% [at 35.3 µM] (inactive),–
COc1cc(C(=O)OCCCN2CCCN(CCCOC(=O)c3cc(OC)c(OC)c(OC)c3)CC2)cc(OC)c1OC,–,6.01 µM (active)
CO[C@@H]1[C@H](OC(=O)/C=C/C=C/C=C/C=C/C(=O)O)CC[C@]2(CO2)[C@H]1[C@@]1(C)O[C@@H]1CC=C(C)C,6.46% (inactive),–
O=C(O)c1nc(Cl)c(Cl)c(Cl)c1Cl,-4.7% (inactive),–
C=CC(=O)OCCOCCOC(=O)C=C,24.6% (inactive),–
O=S(c1cc(Cl)cc(Cl)c1O)c1cc(Cl)cc(Cl)c1O,-5.28% [at 35.3 µM] (inactive),–
C=CC(=O)OCCOc1ccccc1,15.1% (inactive),–
CC(=O)c1ccc2c(c1)N(CCCN1CCC(CCO)CC1)c1ccccc1S2,–,3.01 µM (active)
C[C@@H]1C[C@H]2O[C@@]3(O[C@@H]2C(C)(C)O)[C@H](O)[C@@]2(C)[C@@H]4CC[C@H]5C(C)(C)[C@@H](O[C@@H]6OC[C@@H](O)[C@H](O)[C@H]6O)CC[C@@]56C[C@@]46CC[C@]2(C)[C@@H]13,-1.04% [at 35.3 µM] (inactive),–
CC(=O)[O][Al],2.32% (inactive),–
Cc1ncc(CO)c(C=O)c1O,-2.27% [at 35.3 µM] (inactive),–
